Several values for one entry are separate records, joined by “and”; a condition that tells them apart may be missing. Identical values can stand only once. The campaign covered roughly 5,500 compounds. About 2,000 (36%) were called active. About 18% were inconclusive and are not listed. No stated cut-off is given here; in the data, active means normalized growth mostly below about 0.91 (no sharp cut-off); inconclusive means no clear call, values can overlap the other calls; inactive means mostly above about 0.92. Some of the results follow.
Assay: chemical genetic growth profiling, strain panel (AID 1159580);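 further: tested at 20 µM; growth read once vehicle control cultures reached saturation at 30 °C; 1 = growth at the plate median or of vehicle wells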
Details: S. cerevisiae deletion strains, growth OD

Measured: normalized growth

C[n+]1ccccc1/C=N/O
inactive: locus YAL013W, strain DEP1, stronger effect = lower value 1.01 | locus YAL021C, strain ccr4, stronger effect = lower value 0.99 | locus YAL026C, strain drs2, stronger effect = lower value 1.02 | locus YAL030W, strain snc1, stronger effect = lower value 1 | locus YBL061C, strain skt5, stronger effect = lower value 0.992 | locus YBR009C, strain hhf1, stronger effect = lower value 1.03 | locus YBR021W, strain FUR4, stronger effect = lower value 0.985 | locus YBR023C, strain chs3, stronger effect = lower value 0.995 | locus YBR171W, strain sec66, stronger effect = lower value 1 | locus YBR229C, strain ROT2, stronger effect = lower value 1.01 | locus YBR231C, strain swc5, stronger effect = lower value 1.02 | locus YBR279W, strain paf1, stronger effect = lower value 1.01 | locus YCL011C, strain gbp2, stronger effect = lower value 1.01 | locus YCL016C, strain dcc1, stronger effect = lower value 1.01 | locus YCL029C, strain bik1, stronger effect = lower value 1.01 | locus YCL069W, strain vba3, stronger effect = lower value 1 | locus YCR088W, strain abp1, stronger effect = lower value 1 | locus YDL005C, strain med2, stronger effect = lower value 0.986 | locus YDL035C, strain GPR1, stronger effect = lower value 1.01 | locus YDL040C, strain nat1, stronger effect = lower value 1.01 | locus YDL074C, strain BRE1, stronger effect = lower value 1 | locus YDL101C, strain DUN1, stronger effect = lower value 1.01 | locus YDL134C, strain PPH21, stronger effect = lower value 0.997 | locus YDL185W, strain tfp1, stronger effect = lower value 0.999 | locus YDL192W, strain arf1, stronger effect = lower value 1 | locus YDR001C, strain nth1, stronger effect = lower value 0.997 | locus YDR069C, strain doa4, stronger effect = lower value 1.02 | locus YDR101C, strain arx1, stronger effect = lower value 1 | locus YDR137W, strain rgp1, stronger effect = lower value 1.01 | locus YDR150W, strain NUM1, stronger effect = lower value 1.01 | locus YDR159W, strain sac3, stronger effect = lower value 0.967 | locus YDR162C, strain NBP2, stronger effect = lower value 1.01 | locus YDR195W, strain ref2 0.999 | locus YDR297W, strain sur2, stronger effect = lower value 1.01 | locus YDR318W, strain mcm21, stronger effect = lower value 0.994 | locus YDR334W, strain swr1, stronger effect = lower value 1 | locus YDR335W, strain msn5, stronger effect = lower value 1.01 | locus YDR388W, stronger effect = lower value 0.996 | locus YDR392W, strain spt3, stronger effect = lower value 0.918 | locus YDR502C, strain sam2, stronger effect = lower value 1 | locus YEL003W, strain gim4, stronger effect = lower value 1.01 | locus YEL037C, strain rad23, stronger effect = lower value 0.998 | locus YEL061C, strain CIN8 (second series), stronger effect = lower value 1.02 | locus YEL061C, strain CIN8, stronger effect = lower value 1.01 | locus YER015W, strain faa2, stronger effect = lower value 1.01 | locus YER016W, strain bim1, stronger effect = lower value 0.991 | locus YER110C, stronger effect = lower value 1.01 | locus YER111C, strain swi4, stronger effect = lower value 1 | locus YER155C, strain BEM2 (second series), stronger effect = lower value 1.02 | locus YER155C, strain BEM2, stronger effect = lower value 0.998 | locus YER167W, strain BCK2, stronger effect = lower value 1.01 | locus YFR010W, strain ubp6, stronger effect = lower value 1.02 | locus YGL078C, strain dbp3, stronger effect = lower value 1.02 | locus YGL086W, strain mad1, stronger effect = lower value 1.01 | locus YGL167C, strain pmr1, stronger effect = lower value 1.01 | locus YGL173C, strain kem1, stronger effect = lower value 0.991 | locus YGL227W, strain vid30, stronger effect = lower value 0.994 | locus YGL240W, strain doc1, stronger effect = lower value 0.993 | locus YGL248W, strain PDE1, stronger effect = lower value 1.01 | locus YGL253W, strain hxk2, stronger effect = lower value 1.02 | locus YGR078C, strain PAC10, stronger effect = lower value 1.01 | locus YGR135W, strain pre9, stronger effect = lower value 1.01 | locus YGR229C, strain SMI1, stronger effect = lower value 1.02 | locus YGR252W, strain gcn5, stronger effect = lower value 0.954 | locus YHR013C, strain ard1, stronger effect = lower value 0.982 | locus YHR027C, strain rpn1, stronger effect = lower value 1 | locus YHR030C, strain SLT2, stronger effect = lower value 1.01 and 1 | locus YHR079C, strain IRE1 (second series), stronger effect = lower value 0.995 | locus YHR079C, strain IRE1, stronger effect = lower value 0.997 | locus YHR094C, strain hxt1, stronger effect = lower value 1 | locus YHR129C, strain ARP1, stronger effect = lower value 1.01 | locus YHR142W, strain chs7, stronger effect = lower value 1.02 | locus YHR200W, strain rpn10, stronger effect = lower value 0.99 | locus YIL066C, strain RNR3, stronger effect = lower value 1.01 | locus YIL073C, strain SPO22, stronger effect = lower value 0.996 | locus YIL125W, strain kgd1, stronger effect = lower value 0.985 | locus YIR030C, strain dcg1, stronger effect = lower value 1.01 | locus YJL092W, strain hpr5, stronger effect = lower value 1.01 | locus YJL095W, strain BCK1 (second series), stronger effect = lower value 0.99 | locus YJL095W, strain BCK1, stronger effect = lower value 1.01 | locus YJL115W, strain asf1, stronger effect = lower value 1.01 | locus YJL129C, strain trk1, stronger effect = lower value 1.01 | locus YJL134W, strain LCB3, stronger effect = lower value 1.01 | locus YJL154C, strain vps35, stronger effect = lower value 1.02 | locus YJL164C, strain tpk1, stronger effect = lower value 1 | locus YJL166W, strain qcr8, stronger effect = lower value 1.01 | locus YJL168C, strain set2, stronger effect = lower value 0.995 | locus YJL187C, strain SWE1 (second series), stronger effect = lower value 1.01 | locus YJR043C, strain POL32, stronger effect = lower value 0.995

Reference: PubChem BioAssay AID1159580 (chemical genetic matrix, 2015)
